# PubChem BioAssay (NCI)
# Compounds without any hit were thinned out: in the full panel of roughly 83,000, 20% have a hit.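 Negative percent growth values reflect cell death: -40 means 40% of the cells present at the start died, and -100 means all died.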 Values without a mark were called inactive. Active and inactive are the calls of the source. How the source made its calls: active means growth percent below 10; inactive means the rest.
# Assays:
# Test in all cases: NCI-60 one-dose screen, 48 h (100 = growth as untreated, 0 = no growth, -100 = all killed)
# Details in all cases: 10 µM unless noted
# [1] = system: SK-MEL-2 melanoma
# [2] = system: EKVX NSCLC
# [3] = system: SN12C renal
# [4] = system: TK-10 renal
# [5] = system: ACHN renal
# [6] = system: A498 renal
# [7] = system: CCRF-CEM leukemia
# [8] = system: MOLT-4 leukemia
# [9] = system: CAKI-1 renal
# [10] = system: UO-31 renal
Compound,growth [1],growth [2],growth [3],growth [4],growth [5],growth [6],growth [7],growth [8],growth [9],growth [10] [%]
Clc1ccc2nc(CI)c(CI)nc2c1,82.5%,90.1%,59.4%,88.3%,87.7%,118%,4.15% (active),-27.4% (active),,
O=C(C(=O)N1CCOCC1)c1cn(CCCn2cc(C(=O)C(=O)N3CCOCC3)c3ccccc32)c2ccccc12,100%,104%,96.3%,97.6%,100%,134%,-13.1% (active),104%,104%,
Cc1ccc2nc3c(n2c1)C(=O)C(=O)c1ccccc1-3,-55.6% (active),-89.6% (active),-71.7% (active),-62.4% (active),-77.1% (active),-96.4% (active),-12.8% (active),-70.8% (active),-83% (active),
O=C(c1ccccc1)C(CN1CCCCC1)c1ccccc1 (stereo not drawn),50.1%,93.8%,26%,10.9%,-12.5% (active),,-20.2% (active),0.0819% (active),1.39% (active),
[N-]=[N+]=NCc1cccc(/C(O)=C/C(=O)C(=O)O)c1,72.8%,120%,90.4%,107%,107%,108%,75.2%,-100% (active),131%,
C[C@H]1C(=O)N2c3ccccc3[C@@]3(O)C[C@@H](n4cnc5ccccc5c4=O)C(=O)N1[C@@H]23,19.2%,103%,120%,109%,104%,,95%,105%,99.2%,
COc1cc(/C=C/C(=O)c2c(C)n([O-])c3ccc(Cl)cc3[n+]2=O)cc(OC)c1OC,61.8%,65.8%,80.1%,103%,79.6%,98.2%,-34.2% (active),-34.8% (active),107%,
C(#Cc1ccccc1C#Cc1ccccn1)c1ccc(OCCCCCCOc2ccc(C#Cc3ccccc3C#Cc3ccccn3)cc2)cc1,64.2%,42.5%,67.8%,76.2%,44.2%,57.5%,,21.6%,57.9%,
CC(=O)O[C@H]1CC[C@@]2(C)C(=CC[C@@H]3[C@@H]2CC[C@]2(C)C(c4cccnc4)=CC[C@@H]32)C1,23.6%,49.5%,96.7%,90.8%,44.7%,91.5%,48.3%,46%,,
CCOC(=O)C(Br)=P(c1ccccc1)(c1ccccc1)c1ccccc1,98.8%,103%,101%,117%,104%,109%,-40.7% (active),99.6%,82.9%,
COc1cc(/C=C/C(=O)C(C(=O)/C=C/c2ccc(OC(=O)CCNc3nnc(C)s3)c(OC)c2)C(=O)CCNc2nnc(C)s2)ccc1OC(=O)CCNc1nnc(C)s1,13.2%,21.9%,-33.9% (active),29.4%,-21.4% (active),49.7%,,-27.9% (active),-3.62% (active),
N#Cc1ccccc1C#Cc1ccccc1C#Cc1ccc(OCCCCCCOc2ccc(C#Cc3ccccc3C#Cc3ccccc3C#N)cc2)cc1,98.3%,111%,104%,147%,109%,113%,3.16% (active),103%,116%,
Nc1nc(SCc2cccnc2)c2ncn(C3OC(CO)C(O)C3O)c2n1 (stereo not drawn),109%,101%,89.2%,99.5%,92.2%,,115%,111%,98.6%,
COc1cc(/C=C/C(=O)C(C(=O)/C=C/c2ccc(OC(=O)CCNC34CC5CC(CC(C5)C3)C4)c(OC)c2)C(=O)CCNC23CC4CC(CC(C4)C2)C3)ccc1OC(=O)CCNC12CC3CC(CC(C3)C1)C2 (stereo not drawn),7.68% (active),19.6%,5.02% (active),44.2%,6.38% (active),59.3%,-36.4% (active),-20.4% (active),18.6%,
Cn1cc(NC(=O)Nc2cc(C(=O)O)n(C)c2)cc1C(=O)O,97.8%,114%,89.6%,107%,104%,109%,103%,85.9%,99.3%,
N=C1c2nc3n(c2C(=O)c2nc4n(c21)CCCCC4)CCCCC3,118%,103%,106%,142%,105%,91.6%,104%,93.7%,95.1%,
CCCCCN(CCCCC)CCCNc1c2c(nc3ccc(Cl)cc13)CCCC2,13.4%,50.7%,49.9%,31.5%,40.8%,38.4%,27%,27.8%,26.6%,
Clc1ccc2[nH]cc(-c3cncn3CCc3ccccc3)c2c1,52.5%,34.4%,57.2%,42.8%,66%,,54.1%,51%,39%,
N#Cc1c(NC(=O)c2ccco2)[n+]([O-])c2cc(Cl)c(Cl)cc2[n+]1[O-],89.9%,82.4%,94.1%,163%,110%,,,1.53% (active),134%,
CN(C)c1ncnc2c1ncn2C1CCCCO1 (stereo not drawn),102%,102%,93.8%,101%,104%,,94.9%,95.1%,102%,
Nc1ccccc1C#Cc1ccccc1C#Cc1ccc(OCCCCCCOc2ccc(C#Cc3ccccc3C#Cc3ccccc3N)cc2)cc1,103%,89.3%,99.4%,141%,102%,116%,-59.7% (active),103%,91.6%,
COP(=O)(OC)C(c1ccc(O)cc1)(c1ccc(O)cc1)c1ccc(O)cc1,101%,113%,105%,124%,103%,98.7%,5.74% (active),94.3%,94.9%,
Cc1ccc(N/N=C(/C(=O)c2ccc(Cl)cc2)c2nc(C)cc(=O)[nH]2)cc1,95.3%,91.5%,100%,136%,99.1%,108%,-15.1% (active),98.6%,113%,
COc1cccc(-c2nc(-c3ccc(N)cc3)co2)c1,99.8%,102%,95.2%,109%,106%,100%,,81.8%,94.7%,
Nc1ncnc2c1CN(Cc1ccccc1)CC2,103%,110%,,108%,103%,120%,95.5%,,102%,76.2
c1ccc(COc2ccc(Nc3ncnc4c3cnn4-c3ccccc3)cc2)cc1,115%,,97.4%,111%,104%,77.9%,80.8%,93.1%,99.1%,79.6
Cc1cc(-c2ccccc2)cc(C)n1,98.1%,116%,,103%,,116%,102%,100%,103%,78.6
CCSc1nc(-c2ccc(F)cc2)c(C#N)c(=O)[nH]1,96.3%,105%,96.2%,,97.1%,,102%,124%,98.7%,
Clc1ccc2c(c1)C(Br)c1cc(Cl)cc(Cl)c1-2 (stereo not drawn),95.5%,46.2%,27.5%,118%,99.1%,120%,-37.8% (active),-20.2% (active),,
O=c1ncc(-c2ccc(C(F)(F)F)cc2)c(NC2CCCCCC2)[nH]1,50.9%,,45.9%,65.1%,24.4%,84.4%,46.4%,77.7%,93%,52.3
